{"source": "the supplement of paper PMC8728848", "binders": {"B1": {"name": "Awp3 (Candida glabrata), B4UN32 (protein)", "chain": "MISFVTLLAILGLLSISWADQTVRSVAGDQRVTDPVIVGDNSILDYYGGSNYDFSNNFEIGRGTLYIGKESYFSSFQSAPTDVPNSFHLLIKNTNNLQNNGQFIIENIKRHANQCSNSSIQVFPINFQNDGEFEIISGGVEGRCCLPTSVIAPQNFLNNGKFYYKVLTDTGSIYSGSCMQNVDIGASTTTTVNNNLWEFTGSINAQINGAVSGAAQINLDGSNMFVNANTFSGQVVNLINGGSFLQTSDPLSNIVVINGLGTSDTGVTSIAVKGKGKSFTYNPSSGIVKLTTVEGKTYAYQIGCGYNTKKFITNNDSGASYESADNFFVLTYSEPYSPQTCQLENSSIFSSNFISTSTSSSSSSSSASSLPSSMSSSLPSSLSSSLSSSLSSSMSSSMSSLFIIPPPYTTTRSSGSSIIDTEIVSFYSTTDSPGHTITGTTTTTLYGPHTHSSVSTPSSSSESSTTSNSSIESSSLPHTSVSSTPESSITPSSNTISSSPTSDFSSVQSSSIMESSSVVASSSVINSSSIVDSSSSSASSLPSSMSSSLSSSMSSSLPSSMSSSLSSSLSSSLSSSMSSSMSSLFIIPPPYTTTRSSGSSIIDTEIVSFYSTTDSPGHTITGTTTTTLYGPHTHSSVSTPSSSSESSTTSNSSIESSSLPHTSVSSTPESSITPSSNTISSSPTSDFSSVQSSSIMESSSVVASSSVINSSSIVDSSSSSASSLPSSMPSSLPSSMSSSLSSSMSSSLSSSLSSSLSSSMSSSMSSLFIIPPPYTTTRSSGSSIIDTEIVSFYSTTDSPGHTITGTTTTTLYGPHTHSSVSTPSSSSESSTTSNSSIESSSLPHTSVSSTPESSITPSSNTISSSPTSDFSSVQSSSIMESSSVVASSSATQSSSVINSSSIVDSSSSSASSLPSSMPSSLPSSLSSSLSSSLSSSMSSSMSSLFIIPPPYTTTRSSGSSIIDTEIVSFYSTTDSPGHTITGTTTTTLYESSIYSSSSSTIQESELSNTSRTTMTSNSSVSISSTSSRSSFSNTKSSTIVISQSASLPDSKTDIILSTSSNIGYSSRSLLSDLGTSISDSDIHHSVLHSTESYSSNESGTNPFTSIASLSNFIPESSSHTSTALGSENSVISSDILTTMSHPVATNSGDKPTTPKRSEQVSTTMTSSGPTPDTSSFDTDGMSAYSRPEFTTNSLEVNKSSTSQLGNNKQTFSNLQLESTRPHSENEVDNNTRLLQSIQQSSTYGTNNVNPLSPTGSISIPLTEDGQGDNNNWNSPATNDLCTQISFNLTATTITVTDRITITDSIHDISSEVITSYIYQTIVDQKTVTQTVDGKSLANKMSSIPKPSSRSLIQPQPPVAIELQEGAASTSRVSLVSLFISIILVLL"}}, "assay_in_all_cases": "glycan array binding signal (z-score within array); higher = stronger binding", "conditions_in_all_cases": "glycan notation: IUPAC condensed, linker removed", "key": {"[1]": {"target": "GalNAc(b1-3)Gal(a1-4)Gal(b1-4)GlcNAc", "procedure,_shortened": "(§1)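 The Consortium for Functional Glycomics database supplied 3228 glycan arrays, of which those lacking an available protein sequence were dropped. The binding signal, a within-array Z-score, was averaged across arrays of the same protein sequence and across linkers. Negative scores can be read as non-binding.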"}, "GalNAc3S(b1-4)GlcNAc": {"target": "GalNAc3S(b1-4)GlcNAc", "procedure,_shortened": "as §1"}, "[2]": {"target": "GlcNAc(a1-4)Gal(b1-4)GlcNAc(b1-3)Gal(b1-4)Glc", "procedure,_shortened": "as §1"}, "[3]": {"target": "GlcNAc(a1-6)Gal(b1-4)GlcNAc", "procedure,_shortened": "as §1"}, "[4]": {"target": "GlcNAc(b1-2)[GlcNAc(b1-4)]Man(a1-3)[GlcNAc(b1-4)][GlcNAc(b1-2)[GlcNAc(b1-6)]Man(a1-6)]Man(b1-4)GlcNAc(b1-4)GlcNAc", "procedure,_shortened": "as §1"}, "[5]": {"target": "GlcNAc(b1-3)Gal(b1-4)GlcNAc(b1-2)Man(a1-3)[GlcNAc(b1-3)Gal(b1-4)GlcNAc(b1-2)Man(a1-6)]Man(b1-4)GlcNAc(b1-4)[Fuc(a1-6)]GlcNAc", "procedure,_shortened": "as §1"}, "[6]": {"target": "GlcNAc(b1-3)Gal(b1-4)GlcNAc(b1-3)Gal(b1-4)GlcNAc(b1-3)GalNAc", "procedure,_shortened": "as §1"}, "Man(a1-6)Man": {"target": "Man(a1-6)Man", "procedure,_shortened": "as §1"}, "Man(b1-4)GlcNAc": {"target": "Man(b1-4)GlcNAc", "procedure,_shortened": "as §1"}, "Neu5Ac(a2-3)Gal": {"target": "Neu5Ac(a2-3)Gal", "procedure,_shortened": "as §1"}, "[7]": {"target": "Neu5Ac(a2-3)Gal(b1-3)GalNAc(b1-4)[Neu5Ac(a2-3)]Gal(b1-4)Glc", "procedure,_shortened": "as §1"}, "[8]": {"target": "Neu5Ac(a2-3)Gal(b1-3)GalNAc(b1-4)[Neu5Ac(a2-8)Neu5Ac(a2-3)]Gal(b1-4)Glc", "procedure,_shortened": "as §1"}, "[9]": {"target": "Neu5Ac(a2-3)Gal(b1-3)GlcNAc(b1-2)Man(a1-3)[Neu5Ac(a2-3)Gal(b1-3)GlcNAc(b1-2)Man(a1-6)]Man(b1-4)GlcNAc(b1-4)GlcNAc", "procedure,_shortened": "as §1"}, "[10]": {"target": "Neu5Ac(a2-3)Gal(b1-4)GlcNAc(b1-6)[Neu5Ac(a2-3)Gal(b1-3)]GalNAc", "procedure,_shortened": "as §1"}, "[11]": {"target": "Neu5Ac(a2-3)[Neu5Ac(a2-6)]GalNAc", "procedure,_shortened": "as §1"}, "[12]": {"target": "Neu5Ac(a2-6)Gal(b1-4)GlcNAc(b1-2)Man", "procedure,_shortened": "as §1"}, "[13]": {"target": "Neu5Ac(a2-6)Gal(b1-4)GlcNAc(b1-2)Man(a1-6)[Man(a1-3)]Man(b1-4)GlcNAc(b1-4)GlcNAc", "procedure,_shortened": "as §1"}, "[14]": {"target": "Neu5Ac(a2-6)Gal(b1-4)GlcNAc(b1-3)Gal(b1-4)GlcNAc(b1-2)Man(a1-3)[Neu5Ac(a2-6)Gal(b1-4)GlcNAc(b1-3)Gal(b1-4)GlcNAc(b1-2)Man(a1-6)]GalNAc", "procedure,_shortened": "as §1"}, "[15]": {"target": "Neu5Ac(a2-6)GlcNAc(b1-4)GlcNAc", "procedure,_shortened": "as §1"}, "[16]": {"target": "Neu5Ac(a2-6)GlcNAc(b1-4)GlcNAc(b1-4)GlcNAc", "procedure,_shortened": "as §1"}, "[17]": {"target": "Neu5Ac(a2-8)Neu5Ac(a2-3)Gal(b1-4)GlcNAc", "procedure,_shortened": "as §1"}, "[18]": {"target": "Neu5Ac(a2-8)Neu5Ac(a2-8)Neu5Ac(a2-8)Neu5Ac(a2-3)[GalNAc(b1-4)]Gal(b1-4)Glc", "procedure,_shortened": "as §1"}, "[19]": {"target": "Neu5Ac9Ac(a2-3)Gal(b1-4)GlcNAc", "procedure,_shortened": "as §1"}, "Neu5Gc(a2-6)GalNAc": {"target": "Neu5Gc(a2-6)GalNAc", "procedure,_shortened": "as §1"}, "[20]": {"target": "Neu5Gc(a2-8)Neu5Gc(a2-3)Gal(b1-4)GlcNAc", "procedure,_shortened": "as §1"}}, "note": "Many of the other results were omitted from the sample, so the strongest signals are more common in it than they were."}
{"binder": "B1", "values": [{"measurement": "glycan array binding signal (z-score)", "setting": "[1]", "value": 0.048}, {"measurement": "glycan array binding signal (z-score)", "setting": "GalNAc3S(b1-4)GlcNAc", "value": 3.17}, {"measurement": "glycan array binding signal (z-score)", "setting": "[2]", "value": -0.466}, {"measurement": "glycan array binding signal (z-score)", "setting": "[3]", "value": -0.59}, {"measurement": "glycan array binding signal (z-score)", "setting": "[4]", "value": -1.54}, {"measurement": "glycan array binding signal (z-score)", "setting": "[5]", "value": 2.04}, {"measurement": "glycan array binding signal (z-score)", "setting": "[6]", "value": 0.914}, {"measurement": "glycan array binding signal (z-score)", "setting": "Man(a1-6)Man", "value": 0.889}, {"measurement": "glycan array binding signal (z-score)", "setting": "Man(b1-4)GlcNAc", "value": 0.34}, {"measurement": "glycan array binding signal (z-score)", "setting": "Neu5Ac(a2-3)Gal", "value": -1.36}, {"measurement": "glycan array binding signal (z-score)", "setting": "[7]", "value": -0.398}, {"measurement": "glycan array binding signal (z-score)", "setting": "[8]", "value": -0.714}, {"measurement": "glycan array binding signal (z-score)", "setting": "[9]", "value": 0.813}, {"measurement": "glycan array binding signal (z-score)", "setting": "[10]", "value": -2.35}, {"measurement": "glycan array binding signal (z-score)", "setting": "[11]", "value": -0.108}, {"measurement": "glycan array binding signal (z-score)", "setting": "[12]", "value": -0.199}, {"measurement": "glycan array binding signal (z-score)", "setting": "[13]", "value": 0.591}, {"measurement": "glycan array binding signal (z-score)", "setting": "[14]", "value": 3.08}, {"measurement": "glycan array binding signal (z-score)", "setting": "[15]", "value": 2.86}, {"measurement": "glycan array binding signal (z-score)", "setting": "[16]", "value": 2.42}, {"measurement": "glycan array binding signal (z-score)", "setting": "[17]", "value": -1.76}, {"measurement": "glycan array binding signal (z-score)", "setting": "[18]", "value": 1.87}, {"measurement": "glycan array binding signal (z-score)", "setting": "[19]", "value": -0.226}, {"measurement": "glycan array binding signal (z-score)", "setting": "Neu5Gc(a2-6)GalNAc", "value": -0.186}, {"measurement": "glycan array binding signal (z-score)", "setting": "[20]", "value": 0.721}]}
